Most compounds without a hit are left out; they make up all but 4.8% or so of the library.
IL1B secr inh = inhibitors of inflammasome signaling (IL-1 beta secretion) | 4.7% of 360,000 active | THP-1 LPS/ATP IL-1B secretion, AlphaLISA, 16 h; stronger effect = lower value | activity change, % at 57.5 µM; in the data active = activity change below about -50%; inconclusive = mostly about -30% to -49%
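Secreted IL-1B measured by AlphaLISA bead assay after 16 h compound exposure of THP-1 cells; compounds (final up to 57.5 uM) added 1 h before LPS (250 ng/mL) and ATP (1.25 mM) stimulation; lower signal means less secretion.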
USP2a block = blocks human ubiquitin-specific protease USP2a. O75604. USP2 core, Ub-CHOP2 coupled fluorogenic reporter, 485/531. Potency, µM (series often up to 38.3 µM), actives largely listed as inhibitors. 0.01% of 330,000 active. AID 463254
Target sequence (O75604 whole entry, looked up): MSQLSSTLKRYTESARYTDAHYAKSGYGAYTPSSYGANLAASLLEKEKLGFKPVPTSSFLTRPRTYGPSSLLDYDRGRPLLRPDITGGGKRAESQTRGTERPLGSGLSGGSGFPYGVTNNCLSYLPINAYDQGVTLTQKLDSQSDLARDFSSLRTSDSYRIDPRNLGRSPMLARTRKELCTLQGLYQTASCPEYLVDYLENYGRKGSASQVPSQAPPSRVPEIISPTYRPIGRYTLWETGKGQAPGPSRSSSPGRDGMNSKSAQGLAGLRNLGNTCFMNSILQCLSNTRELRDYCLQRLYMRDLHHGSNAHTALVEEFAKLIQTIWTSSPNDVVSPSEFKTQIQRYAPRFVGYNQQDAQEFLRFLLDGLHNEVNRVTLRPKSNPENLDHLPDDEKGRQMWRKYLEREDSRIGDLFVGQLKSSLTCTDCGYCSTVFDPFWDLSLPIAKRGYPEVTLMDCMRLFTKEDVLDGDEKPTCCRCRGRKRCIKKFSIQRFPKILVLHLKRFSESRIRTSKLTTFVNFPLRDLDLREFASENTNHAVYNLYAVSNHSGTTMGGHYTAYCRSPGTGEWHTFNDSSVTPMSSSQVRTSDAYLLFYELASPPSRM
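Deubiquitinase activity read as fluorescence (485/531 nm) after Ub-CHOP2 cleavage activates the enterokinase reporter on its substrate; USP2 core 10nM, Ub-CHOP2 and substrate 25nM each, 30min compound preincubation then 60min RT; data normalized to NEM, curves fitted.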
ATXN viability = reduces viability in counter-screen for ATXN expression inhibitors. S2 cells (HEK-293 line with an ATXN2-luciferase reporter) viability, CellTiter-Fluor protease fluorescence, 24 h. Potency, µM (doses to about 56.7 µM), hits mostly cytotoxic. 0.49% of 400,000 active; note: nearly all actives have a fitted effect of over 40% in size
ATXN2 expr inh = reduces ATXN2 reporter expression in HEK-293 cells; Potency, µM (titrated, usually from 57 µM), actives largely listed as inhibitors; AID 1745845; HEK-293 ATXN2-luciferase reporter, luminescence, 24 h; 0.72% of 360,000 active; note: nearly all actives have a fitted effect of over 55% in size
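qHTS (up to 57 uM final) was run with 24 h compound exposure of reporter cells at 37 °C. Each well was multiplexed: SteadyGlo luminescence measured ATXN2-luciferase expression after a fluorogenic Gly-Phe-AFC viability readout (25 uM final).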
USP1 inh = inhibitors of human USP1/UAF1 deubiquitinase. recombinant USP1/UAF1, Ub-Rhodamine cleavage fluorescence. Potency, µM (series often up to 57.1 µM), usual class: inhibitors. 0.23% of 390,000 active. O94782; note: nearly all actives have a fitted effect of over 60% in size
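In this screen, compounds sit with the deubiquitinase complex (1nM) for 15 min at room temperature before Ub-Rho is added at 150nM final. Fluorescence rise is then followed for 6 reads every 60 seconds.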
Of the large screens only hits and unclear results are named; the others gave an inactive call; ! = a repeat was not active. Unless noted, calls come from the whole dose curve; as a rule, active = well fitted curve in the direction sought with a large enough effect; inconclusive = small, poorly fitted or top-dose-only effect, or another doubt; inactive = no such curve, though single readings can be large; an effect the other way counts as inactive or inconclusive.

CC(=O)c1cccc(OCC(=O)N(C)CC(=O)Nc2ccc(F)cc2)c1	none
C=C(CCC(=O)c1ccccc1)C(=O)c1ccccc1	IL1B secr inh -83.4, USP2a block inconclusive, ATXN viability inconclusive, ATXN2 expr inh inconclusive
O=C1C=CC(O)(c2cc(=O)c3c(O)cc(O)cc3o2)C=C1	IL1B secr inh -103.9, ATXN viability 12.6µM, ATXN2 expr inh 7.94µM, USP1 inh inconclusive
N#Cc1c(Oc2ccc3ccccc3c2)sc(C(=O)c2ccccc2)c1N	IL1B secr inh -107, ATXN2 expr inh inconclusive
COc1cc2cc(C(=O)Nc3ccc4c(c3)OCCO4)[nH]c2cc1OC	none (no result: ATXN2 expr inh)
COc1cc2oc(=O)cc(CN3CCCCC3)c2cc1Cl	none (no result: USP2a block, USP1 inh)
CCCCCCCCN1C(=O)[C@H](CC(=O)N2CCCC2)C[C@@]2(C(=O)OC)CCCCC=C12	ATXN viability inconclusive, ATXN2 expr inh inconclusive (no result: USP2a block, USP1 inh)
CC1CN=C(NS(=O)(=O)c2ccccc2)N1 (centres undefined)	none (no result: USP2a block, ATXN2 expr inh)
CC(C)c1nn(-c2c(Cl)cccc2Cl)c2nc(Cc3ccc(OCCO)cc3)[nH]c(=O)c12	ATXN2 expr inh 0.0343µM (no result: IL1B secr inh, USP2a block, ATXN viability, USP1 inh)
COC(=O)c1ccc(CSc2nc3c(c(=O)[nH]2)CCC3)cc1	none (no result: USP2a block)
FC(F)Oc1ccc(NC(=S)NCc2ccccc2)cc1	none
CCN(CC)c1ccc(/C=C(\C#N)C(N)=O)cc1	none
CC(/C=C1\SC(=S)N(CCCC(=O)Nc2ccc(C(=O)O)c(O)c2)C1=O)=C\c1ccccc1	IL1B secr inh -55
COc1ccc(Nc2cccccc2=O)cc1	IL1B secr inh inconclusive
COc1ccc(CC(N)c2csc(NC(=O)Nc3ccccc3-c3ccccc3)n2)cc1 (centres undefined)	IL1B secr inh -58.3, ATXN2 expr inh inconclusive (no result: USP2a block, ATXN viability, USP1 inh)
Cc1cc(S(=O)(=O)c2ccc([N+](=O)[O-])cn2)ccc1Br	IL1B secr inh -106, ATXN2 expr inh inconclusive (no result: USP2a block, ATXN viability)
O=C(CN1CCC(C(O)(c2ccccc2)c2ccccc2)CC1)Nc1ccccc1	IL1B secr inh -55, ATXN viability inconclusive
CN(C)C/C=C/C(=O)Nc1cccc(-c2c[nH]c3ncnc(Oc4ccc(NC(=O)CC(=O)Nc5ccc(F)cc5)cc4F)c23)c1	IL1B secr inh -90.3, ATXN viability inconclusive
O=C(NCc1cccnc1)/C(=C/c1ccc(-c2ccc(Cl)cc2)o1)S(=O)(=O)c1ccccc1	IL1B secr inh -106, ATXN2 expr inh 13µM (no result: ATXN viability)
CN1CCN(C(=O)c2cc3c(c(-c4cccc(-c5cc6ccccc6o5)c4)n2)[C@H](CCO)N(S(=O)C(C)(C)C)C3)CC1 (some centres undefined)	none (no result: USP2a block, USP1 inh)
CN(C)CCN(Cc1ccccc1)C(c1cc2ccccc2o1)c1nnnn1C(C)(C)C (centres undefined)	IL1B secr inh -54, ATXN viability inconclusive (no result: USP2a block, USP1 inh)
COC(=O)Cc1nnc(SCC(=O)Nc2ccccc2)c2ccccc12	IL1B secr inh -63, ATXN viability inconclusive (no result: ATXN2 expr inh)
CC(C)(C)NCc1cc(Cl)ccc1OCc1ccccc1F	IL1B secr inh -144
CC(C)Oc1ccc(F)cc1-c1cc(C(=O)NCc2ccc(F)cc2)[nH]n1	none (no result: USP2a block, USP1 inh)
COc1ccc(/C=C/CN2CCCC(C(=O)c3ccc(OC)c(F)c3)C2)cc1 (centres undefined)	IL1B secr inh -93
O=C(C1CCCN(Cc2nc(-c3ccc(Cl)cc3)no2)C1)N1CCOCC1 (centres undefined)	IL1B secr inh -83
CN(C)c1ccc(/C=C/c2ccc3ccccc3[n+]2C)cc1	IL1B secr inh -107, ATXN viability 10µM, ATXN2 expr inh inconclusive
COc1cc(CNCCO)cc(Cl)c1OCc1ccccc1Cl	IL1B secr inh -91
Cc1cc(Sc2ccc([N+](=O)[O-])cn2)ccc1Br	none (no result: USP2a block, ATXN viability)
Cc1ccc(S(=O)(=O)CCN2CCC(n3cccc3)CC2)cc1	IL1B secr inh -59
CN1CCN(c2ccc(NC(=O)c3cc4ccccc4o3)cc2)CC1	none (no result: ATXN2 expr inh)
O=[N+]([O-])c1ccc(NN=C(Oc2ccccc2)c2ccc([N+](=O)[O-])cc2)cc1	IL1B secr inh inconclusive (no result: USP2a block, ATXN viability, ATXN2 expr inh)
CCN1CCN(Cc2ccc(NC(=O)c3cc(NC(=O)C(=O)c4c[nH]c5ccccc45)cc(OC)c3)cc2C(F)(F)F)CC1	IL1B secr inh -80, ATXN viability 16µM, ATXN2 expr inh 14µM!
CCc1nc2ccc(C(=O)Nc3cc(-c4ccccc4)ccc3OC)cn2c1N(C)CCCc1ccccc1	none (no result: USP2a block, USP1 inh)
O=C(/C=C/c1ccc(-c2ccccc2)o1)c1ccccc1	IL1B secr inh -99
CCc1cc2c(=O)c(-c3cnn(-c4ccccc4)c3)coc2c(CN2CCOCC2)c1O	IL1B secr inh inconclusive, ATXN2 expr inh inconclusive
Cn1nc(-c2ccccc2)cc1NC(=O)Nc1ccc(C(C)(C)C)cc1	IL1B secr inh -54 (no result: ATXN2 expr inh)
CCN(CC)CCN1C(=O)c2cccc3cc(N)cc(c23)C1=O	IL1B secr inh -78.3, ATXN viability inconclusive, ATXN2 expr inh inconclusive
CC(C)(C)NC(=O)C[C@H]1C[C@H](C(=O)N2CCOCC2)[C@@]2(CCC3CCCC3)c3[nH]c4ccc(Cl)cc4c3CCN2C1=O	IL1B secr inh -60.3, ATXN viability inconclusive, ATXN2 expr inh inconclusive
CC(=O)Nc1ccccc1-c1nc(CNC(=O)c2cccc(-n3cccn3)c2)c(C)o1	none (no result: IL1B secr inh, USP2a block, ATXN2 expr inh, USP1 inh)
O=C(Nc1ccc(OC(F)(F)F)cc1)c1sccc1NCc1ccnc2ccccc12	none (no result: IL1B secr inh, USP2a block, ATXN viability, USP1 inh)
Cc1nn(C)cc1CN1CCOc2ccc(C(C)(O)COc3ccccc3)cc2C1 (centres undefined)	none (no result: IL1B secr inh, USP2a block, ATXN2 expr inh, USP1 inh)
FC(F)Oc1ccc(NC(=S)NCc2ccccc2)cc1Cl	IL1B secr inh -88.7, ATXN2 expr inh inconclusive
C[C@H]1CN([C@@H](C)CO)C(=O)Cc2cc(NC(=O)Cn3cnnn3)ccc2O[C@H]1CN(C)Cc1ccncc1	none
Cc1cccc(C)c1OCC(O)CN (centres undefined)	IL1B secr inh -59
COc1cccc(CNc2nc(NCC3CC3)nc3ccsc23)c1	IL1B secr inh -71.8, ATXN viability inconclusive, ATXN2 expr inh inconclusive (no result: USP2a block, USP1 inh)
Cc1cccc(NC(=O)c2sc3nc4c(cc3c2N)CN(C(C)C)CC4)c1	ATXN viability inconclusive, ATXN2 expr inh inconclusive (no result: IL1B secr inh, USP2a block)
COc1cc(NC(=O)c2cccs2)c(OC)cc1NC(=O)Cc1ccccc1	IL1B secr inh -53.9
Cc1cc(C)cc(-n2c(SCC(N)=O)nc3c(oc4ccccc43)c2=O)c1	none (no result: IL1B secr inh, USP2a block, ATXN viability)
